In the library only some 7.5% were active in any assay of this set; here they are far more common.
NPC1 promoter act = NPC1 promoter activation; 320,000 tested, 2.4% active; Potency, µM (titrated, usually from 9.22 µM), hits mostly activators; Huh7 NPC1 promoter luciferase reporter, 24 h; also: nearly all actives have a fitted effect of over 60% in size
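Luminescence from an NPC1 promoter-driven luciferase reporter in stably transfected Huh7 cells was measured after 24 h compound treatment at 37 °C, followed by 10 min ambient incubation with luciferase detection reagent.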
FLuc modulator = firefly luciferase modulation, counter-screen for miR-21 project. P08659. purified FLuc, Km substrates, luminescence inhibition. Potency, µM (top dose mostly 57.5 µM), usual class: inhibitors. 360,000 tested, 6.9% active. AID 588342; also: nearly all actives have a fitted effect of over 55% in size
Target sequence (P08659 whole entry, looked up): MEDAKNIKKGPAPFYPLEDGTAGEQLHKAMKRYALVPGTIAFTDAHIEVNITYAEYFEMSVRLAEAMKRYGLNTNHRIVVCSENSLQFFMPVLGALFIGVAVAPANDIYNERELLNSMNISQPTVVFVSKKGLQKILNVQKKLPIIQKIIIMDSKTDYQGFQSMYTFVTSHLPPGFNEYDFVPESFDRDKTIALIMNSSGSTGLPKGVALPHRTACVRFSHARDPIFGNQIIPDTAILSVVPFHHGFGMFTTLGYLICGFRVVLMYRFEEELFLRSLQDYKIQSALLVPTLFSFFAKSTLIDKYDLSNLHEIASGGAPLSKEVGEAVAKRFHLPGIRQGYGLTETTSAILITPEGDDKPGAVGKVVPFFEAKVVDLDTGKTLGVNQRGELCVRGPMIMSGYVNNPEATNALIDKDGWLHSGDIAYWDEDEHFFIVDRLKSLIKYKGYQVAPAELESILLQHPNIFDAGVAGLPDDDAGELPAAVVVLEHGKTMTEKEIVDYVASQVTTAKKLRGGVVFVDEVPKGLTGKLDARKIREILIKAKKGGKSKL
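Biochemical qHTS of compounds, final roughly 60 µM downward over six points, against 10 nM purified firefly luciferase using Km concentrations of substrates (10 uM D-luciferin, 10 uM ATP) in Tris acetate pH 7.5 buffer; luminescence output.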
SMN2 splice up = increases expression of the SMN2 splice variant. HEK293 SMN2-luciferase splicing reporter, luminescence, 30-36 h. Potency, µM (top dose mostly 46.1 µM), most hits filed as activators. 210,000 tested, 2.8% active. AID 1458; also: nearly all actives have a fitted effect of over 55% in size
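qHTS luciferase splicing reporter: luminescence rises when SMN2 exon 7 is included in transfected HEK293 cells. Compound exposure lasted 30-36 h at 37C, with 4.5 mM final sodium butyrate as control, followed by a ONE-Glo read.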
Rab9 promoter act = activates the Rab9 promoter; 320,000 tested, 2.8% active; Potency, µM (titrated, usually from 9.22 µM), usual class: activators; Huh7 Rab9 promoter-luciferase reporter, luminescence, 24 h; also: nearly all actives have a fitted effect of over 60% in size
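Using Huh7 cells stably transfected with Rab9 promoter–luciferase, compounds were incubated 24 h at 37 °C, 5% CO2; luciferase luminescence was read 10 min after reagent addition.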
Luc counter = Kinase-Glo luciferase inhibition (counter-screen); Q27757; Kinase-Glo luciferase, ATP luminescence, 8 min; Potency, µM (doses to about 38.3 µM), actives largely listed as inhibitors; 200,000 tested, 0.28% active; AID 1379; also: nearly all actives have a fitted effect of over 60% in size
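Luminescence was the read-out, taken after 8-minute incubation at ambient temperature. Luciferase turned over luciferin with 10 uM ATP in imidazole pH 7.2 buffer containing KCl, MgCl2, Tween 20 and BSA.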
ELG1 genotox = genotoxicity induction in ELG1-luciferase HEK293T cells | HEK293T ELG1-luciferase reporter, luminescence, 16 h | Potency, µM (highest dose often 46 µM), hits mostly activators | 330,000 tested, 1.3% active | AID 504466; also: nearly all actives have a fitted effect of over 60% in size
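Screening used a luciferase reporter fused to human ELG1 in HEK293T cells. Luminescence was read on a CCD plate imager after 16 hr exposure and 30 min ONE-Glo incubation.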
Numbers stand for hits; n = inactive; u = inconclusive; x = not tested or not shown; [ ] = another dose, or the depositor's remark. Calls follow the shape of the dose curve; as a rule, active = well fitted curve in the direction sought with a large enough effect; inconclusive = small, poorly fitted or top-dose-only effect, or another doubt; inactive = no such curve, though single readings can be large; an effect the other way counts as inactive or inconclusive.

SMILES	NPC1 promoter act	FLuc modulator	SMN2 splice up	Rab9 promoter act	Luc counter	ELG1 genotox
COc1cccc(CNC(=O)CCc2c(C)c3ccc(O)c(C)c3oc2=O)c1	x	n	n	x	x	x
COCCn1c(C)cc(C(=O)CSc2cc(C)c3ccc(OC)cc3n2)c1C	n	3µM	x	n	x	n
CCOC(=O)c1c(C)nc(-c2ccccc2)nc1N	n	n[2.3 µM]	x	u	n	18.4µM
CCCCOc1ccc(C2=NC(c3ccncc3)=Nc3ccc(Br)cc3N2)cc1	x	n	n	x	x	x
Cc1cc(C(=O)CN2C(=O)c3ccccc3S2(=O)=O)c(C)n1CC1CCCO1 (stereo unspecified)	n	7.57µM	n	n	n	n
COc1ccc(-c2cc(C(=O)OCC(=O)N(C)C)c3ccccc3n2)cc1	n	9.53µM	u	n	n	n
O=C(NCc1ccccc1Br)c1ccc(-n2cnc3cccnc32)cc1	x	n	x	x	x	x
O=C(NCCCN1CCCC1=O)Nc1ccccc1F	n	n	x	n	x	n
Cc1cc(CNC(=O)c2ccc3nc(Cc4ccccc4F)oc3c2)nn1C	2.8µM	11µM	x	3.2µM	x	u
CC(=O)Nc1ccc(NC(=O)CCc2nc3sc4c(c3c(=O)[nH]2)CCCC4)cc1	n	u	x	n	x	n
Cc1cc2nc(-c3cccc(NC(=O)c4cccc5ccccc45)c3)oc2cc1C	x	2.1µM	n	x	x	x
COc1ccc(NC(=O)c2c(NCc3ccc(N(C)C)cc3)sc3c2CCC3)cc1	x	11µM	x	x	x	x
Nc1cccc(C#Cc2ccc3c(=O)c4ccccc4oc3c2)c1	n	u	x	0.56µM	x	u
Cc1ccc2c(nc3s/c(=C\c4ccc(-c5ccccc5C(=O)O)o4)c(=O)n32)c1C	n	5.36µM	x	n	x	n
Cc1ccc(/C=C/C(=O)Nc2cc(S(N)(=O)=O)ccc2O)cc1	n	15µM	n	n	n	n
Cc1nc2ccc(NC(=O)c3ccco3)cc2nc1C	n	u	n	u	n	n
CCC(C(=O)Nc1ccc(C(C)C)cc1)n1nc(C)n2c(cc3cc(C)ccc32)c1=O (stereo unspecified)	x	n	n	x	x	x
CC(=O)N/C(=C\c1ccccc1)C(=O)OC/C=C/c1ccccc1	n	n	x	n	x	n
CCCCCOC(=O)NCC(O)c1ccccc1 (stereo unspecified)	2.5µM	13µM	u	4.5µM	n	u
Cc1nnc(N/N=C/c2ccc(-c3ccc(Br)cc3)o2)n1N	n	u	n	n	n	n
Cc1cccc(NC(=O)c2ccc3c(=O)n4c(nc3c2)CCCCC4)n1	1.3µM	4.8µM	x	0.5µM	x	u
COC(=O)c1nc(-c2ccc(C)cc2)oc1N(C)C	n	19µM	n	n	n	n
c1coc(-c2nnc(NC3=NCCC3)o2)c1	u	19µM	12.6µM	3.55µM	n	16.4µM
Cc1c(C(=O)O)[nH]c2c1C(=O)CC(c1ccc(C(C)(C)C)cc1)C2 (stereo unspecified)	u	9.5µM	x	u	x	u
CCCCNC(=O)c1cc2ccccc2s1	n	16.9µM	n	u	n	n
SMILES	NPC1 promoter act	FLuc modulator	SMN2 splice up	Rab9 promoter act	Luc counter	ELG1 genotox
O=c1c2ccccc2oc2ccccc12	x	x	u	x	n	x
CC(CNC(=O)Cc1ccc(NC(=O)N2CCSc3ncccc32)cc1)c1ccccc1 (stereo unspecified)	x	n	x	x	x	x
Nc1[nH]c(=S)[nH]c(=O)c1N=Nc1c(Br)cc(S(N)(=O)=O)cc1Br	x	x	n[9.22 µM]	x	n[7.66 µM]	x
Cc1cccc(NC(=O)Nc2cccc(F)c2)n1	u	13µM	n	u	n	u
CC(=O)N/N=C/c1cc(C)n(-c2ccc(Br)cc2)c1C	n	n	n	n	n	n
CCc1cccc(NC(=O)c2nc(-c3ccncc3)no2)c1	x	n	x	x	x	x
CCOc1ncccc1C(=O)Nc1ccc(F)c(F)c1	n	n	n	n	n	n
O=C(O)c1cccc(NC(=O)c2cn(-c3ccccc3)nc2-c2ccc(F)cc2)c1	n	4.8µM	x	n	x	n
CC(=O)c1cccc(NC(=O)C(C)OC(=O)Cc2c[nH]c3ccccc23)c1 (stereo unspecified)	n	n	x	n	x	n
COc1ccc(OC)c(-c2noc(N3CCN(c4cc(C)ccc4C)CC3)n2)c1	x	n	x	x	x	x
CCC(=O)Nc1ccc(C(=O)N/N=C/c2c(C)[nH]c3ccccc23)cc1	n	21µM	n	n	n	n
CCCCOC(=O)Nc1nc2ccccc2s1	2.8µM	1.1µM	25µM	4µM	n	u
COC(=O)CSc1nnc(SCc2ccccc2)s1	n	19µM	n	n	n	n
COc1cccc2cc(-c3nc(Nc4cccc(C)c4C)sc3C)c(=O)oc12	x	n	x	x	x	x
Cc1cccc(Nc2cc(C)nc3nc(-c4ccccc4)nn23)c1	x	n	n	x	x	x
O=C(O)c1cccc(-n2c(O)c(C=C3N=c4ccccc4=N3)sc2=S)c1	n	13µM	x	n	x	n
CC1=CN2C(=N)/C(=C/c3ccc(Sc4ccc(C)cc4)o3)C(=O)N=C2S1	n	19µM	n	n	n	n

Screens (PubChem)
